The panel holds about 83,000 compounds, 20% with a hit somewhere; the sample as a whole holds those more often.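 Plates (96-well) were seeded with cells, treated with compound at one concentration, and incubated for 48 hours before percent growth was determined.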 Calls of active or inactive are those of the source. Rule for the calls: active = growth percent below 10; inactive = the rest.
Legend:
Assay in all cases: NCI-60 one-dose screen, 48 h (100 = growth as untreated, 0 = no growth, -100 = all killed)
Conditions in all cases: 10 µM unless noted
NCI-H23 lung = system: NCI-H23 lung
NCI-H226 lung = system: NCI-H226 lung
HOP-62 NSCLC = system: HOP-62 NSCLC
NCI-H460 lung = system: NCI-H460 lung
HOP-92 NSCLC = system: HOP-92 NSCLC
NCI-H522 lung = system: NCI-H522 lung
A549/ATCC NSCLC = system: A549/ATCC NSCLC
786-0 renal = system: 786-0 renal
COLO 205 colon = system: COLO 205 colon
DU-145 prostate = system: DU-145 prostate
K-562 leukemia = system: K-562 leukemia
MALME-3M melanoma = system: MALME-3M melanoma
MDA-MB-231 breast = system: MDA-MB-231 breast
RXF 393 renal = system: RXF 393 renal
SF-268 CNS = system: SF-268 CNS
SF-295 CNS = system: SF-295 CNS
SF-539 CNS = system: SF-539 CNS
UACC-257 melanoma = system: UACC-257 melanoma
M14 melanoma = system: M14 melanoma

Measured: growth

C[C@H](CCC(=O)O)[C@H]1CC[C@H]2[C@@H]3CC[C@@H]4/C(=C\c5ccco5)C(=O)/C(=C\c5ccco5)C[C@]4(C)[C@H]3CC[C@]12C
inactive: NCI-H23 lung 70.4% | NCI-H226 lung 89.2% | HOP-62 NSCLC 116% | NCI-H460 lung 81.9% | HOP-92 NSCLC 106% | NCI-H522 lung 37.3% | A549/ATCC NSCLC 72.1% | 786-0 renal 91% | COLO 205 colon 87.3% | DU-145 prostate 66.5% | K-562 leukemia 30% | MALME-3M melanoma 58.1% | MDA-MB-231 breast 107% | RXF 393 renal 45.1% | SF-268 CNS 80.6% | SF-295 CNS 70.6% | SF-539 CNS 76.3% | UACC-257 melanoma 51.6% | M14 melanoma 52.5%

C[C@@H]1CC[C@@H]2[C@@H]1[C@H](OC(=O)/C=C/c1ccccc1)[C@]1(C3CCCCC3)C[C@@H](OC(=O)CO)[C@@]2(C)O1
inactive: NCI-H23 lung 81.9% | NCI-H226 lung 68.2% | HOP-62 NSCLC 86% | NCI-H460 lung 68.3% | HOP-92 NSCLC 55.3% | NCI-H522 lung 65.9% | A549/ATCC NSCLC 53.1% | 786-0 renal 73.2% | COLO 205 colon 80.6% | DU-145 prostate 81.5% | MALME-3M melanoma 104% | MDA-MB-231 breast 84.7% | RXF 393 renal 26.9% | SF-268 CNS 32.1% | SF-295 CNS 87.5% | SF-539 CNS 89.6% | UACC-257 melanoma 67.8% | M14 melanoma 89.9%

O=C1c2cc3c(cc2-c2c1c1cc(Cl)c(Cl)cc1c(=O)n2C[C@H](O)CO)OCO3
active: NCI-H23 lung -55.7% | NCI-H226 lung -62% | HOP-62 NSCLC -54.3% | NCI-H460 lung -0.391% | HOP-92 NSCLC -31.9% | NCI-H522 lung -29% | A549/ATCC NSCLC -47.3% | 786-0 renal -44.3% | COLO 205 colon -39.4% | DU-145 prostate -14.6% | K-562 leukemia 7.53% | MALME-3M melanoma -37.4% | MDA-MB-231 breast 0.134% | RXF 393 renal -69% | SF-268 CNS -2.79% | SF-295 CNS -47% | UACC-257 melanoma -52.9% | M14 melanoma -16.3%

CCCCCCCCCCCCCCCCCCNC(=O)[C@H]1CSC(c2ccc(OC)c(F)c2)N1 (some centres undefined)
inactive: NCI-H23 lung 36.9% | HOP-92 NSCLC 37.8% | NCI-H522 lung 56.7% | A549/ATCC NSCLC 20.9% | 786-0 renal 22.8% | COLO 205 colon 102% | DU-145 prostate 67.1% | SF-295 CNS 87.5% | UACC-257 melanoma 70.3%
active: NCI-H226 lung -68% | HOP-62 NSCLC -82.9% | NCI-H460 lung -67.8% | K-562 leukemia 0.509% | MALME-3M melanoma -57.4% | MDA-MB-231 breast -42.8% | RXF 393 renal -34% | SF-268 CNS -61% | SF-539 CNS -15.1% | M14 melanoma -76.7%

OCCNCCNc1c2ccccc2nc2ccccc12
inactive: NCI-H23 lung 64.8% | NCI-H226 lung 58.3% | HOP-62 NSCLC 60.7% | NCI-H460 lung 54.6% | HOP-92 NSCLC 81.1% | NCI-H522 lung 41.6% | A549/ATCC NSCLC 98.2% | 786-0 renal 84.9% | COLO 205 colon 47.9% | DU-145 prostate 88.3% | K-562 leukemia 69.8% | MALME-3M melanoma 42.1% | MDA-MB-231 breast 57.9% | RXF 393 renal 102% | SF-268 CNS 55.9% | SF-295 CNS 95.4% | SF-539 CNS 69.8% | UACC-257 melanoma 102% | M14 melanoma 90.9%

CC1=C(NCCN2CCCC2)C(=O)c2c(OCc3cccc(Cl)c3)cccc2C1=O
inactive: NCI-H23 lung 81.4% | NCI-H226 lung 94.1% | HOP-62 NSCLC 78.4% | NCI-H460 lung 83.1% | HOP-92 NSCLC 60.6% | NCI-H522 lung 82.9% | A549/ATCC NSCLC 77.2% | 786-0 renal 63.3% | COLO 205 colon 69.7% | DU-145 prostate 89.9% | K-562 leukemia 30.8% | MALME-3M melanoma 53% | MDA-MB-231 breast 62.8% | RXF 393 renal 73.8% | SF-268 CNS 72.8% | SF-295 CNS 56.9%
active: UACC-257 melanoma -42.4% | M14 melanoma -72.6%

CC(=O)C1=C(O)C=C2Oc3c(C(=O)/C=C/c4ccccc4)c(O)c(C)c(O)c3[C@]2(C)C1=O
inactive: NCI-H23 lung 42.4% | NCI-H226 lung 53.9% | HOP-62 NSCLC 37.3% | NCI-H460 lung 40.9% | HOP-92 NSCLC 15.5% | NCI-H522 lung 21.6% | A549/ATCC NSCLC 15% | 786-0 renal 30.7% | COLO 205 colon 40.4% | DU-145 prostate 57% | K-562 leukemia 24.9% | MALME-3M melanoma 74.2% | MDA-MB-231 breast 61.2% | RXF 393 renal 62.9% | SF-268 CNS 35.2% | SF-295 CNS 19.5% | UACC-257 melanoma 44.5% | M14 melanoma 36.1%

CCOC(=O)C(=Cc1ccccc1F)C(=O)OCC
inactive: NCI-H23 lung 99.2% | NCI-H226 lung 96.1% | HOP-62 NSCLC 137% | NCI-H460 lung 105% | HOP-92 NSCLC 103% | NCI-H522 lung 65.2% | A549/ATCC NSCLC 90.3% | 786-0 renal 104% | COLO 205 colon 115% | DU-145 prostate 71.1% | MALME-3M melanoma 94.2% | MDA-MB-231 breast 93.3% | RXF 393 renal 102% | SF-268 CNS 89.9% | SF-295 CNS 111% | SF-539 CNS 98% | UACC-257 melanoma 83.2% | M14 melanoma 85.8%

COc1ccc(/C=C2\N=C3Sc4cc(Cl)ccc4C(=O)N3C2=O)cc1
inactive: NCI-H23 lung 96% | NCI-H226 lung 83% | HOP-62 NSCLC 103% | NCI-H460 lung 104% | HOP-92 NSCLC 82.6% | NCI-H522 lung 87.5% | A549/ATCC NSCLC 96.4% | 786-0 renal 101% | COLO 205 colon 105% | DU-145 prostate 110% | K-562 leukemia 94.1% | MALME-3M melanoma 101% | MDA-MB-231 breast 100% | RXF 393 renal 106% | SF-268 CNS 106% | SF-539 CNS 98.7% | M14 melanoma 99.6%

CCOC(=O)c1cnc2cc(Cl)c(F)cc2c1Nc1cccc(NS(C)(=O)=O)c1
inactive: NCI-H23 lung 80.8% | NCI-H226 lung 96.4% | HOP-62 NSCLC 95.9% | NCI-H460 lung 110% | HOP-92 NSCLC 67.6% | NCI-H522 lung 93% | A549/ATCC NSCLC 112% | 786-0 renal 95.6% | COLO 205 colon 124% | DU-145 prostate 101% | K-562 leukemia 91.4% | MALME-3M melanoma 112% | MDA-MB-231 breast 80.6% | RXF 393 renal 89.3% | SF-268 CNS 90.1% | SF-295 CNS 93.7% | SF-539 CNS 89.2% | UACC-257 melanoma 118% | M14 melanoma 113%

Cn1cc(-c2csc(-c3cn(C)c4ncccc34)n2)c2ccccc21
active: NCI-H522 lung -18.8% | COLO 205 colon -7.52% | SF-295 CNS 9.79%
inactive: NCI-H23 lung 41.8% | NCI-H226 lung 74.8% | HOP-62 NSCLC 33.8% | NCI-H460 lung 11.7% | HOP-92 NSCLC 66.1% | A549/ATCC NSCLC 23.8% | 786-0 renal 60% | DU-145 prostate 28% | K-562 leukemia 14.8% | MALME-3M melanoma 48.3% | MDA-MB-231 breast 52.2% | RXF 393 renal 19.9% | SF-268 CNS 50.6% | UACC-257 melanoma 61.1% | M14 melanoma 12.2%

C=CC[N+]1(CC)CCN=C1CCCCCCCCCCCCCCCCC (centres undefined)
active: NCI-H23 lung -92.9% | NCI-H226 lung -50% | HOP-62 NSCLC -95% | NCI-H460 lung -100% | HOP-92 NSCLC -57.6% | NCI-H522 lung -85.2% | A549/ATCC NSCLC -92.9% | 786-0 renal -98.4% | COLO 205 colon -100% | DU-145 prostate -100% | K-562 leukemia -66.9% | MALME-3M melanoma -46.4% | MDA-MB-231 breast -89.7% | RXF 393 renal -90.3% | SF-268 CNS -83.4% | SF-295 CNS -31.4% | SF-539 CNS -98.2% | UACC-257 melanoma -91.3% | M14 melanoma -99.8%

COc1ccc(C2c3ccc4ccccc4c3Oc3ncnc(N)c32)cc1 (centres undefined)
inactive: NCI-H23 lung 83% | NCI-H226 lung 63.9% | HOP-62 NSCLC 45.1% | NCI-H460 lung 92.4% | HOP-92 NSCLC 70.4% | NCI-H522 lung 46.2% | A549/ATCC NSCLC 97.3% | 786-0 renal 97.1% | COLO 205 colon 94.5% | DU-145 prostate 102% | K-562 leukemia 41.2% | MALME-3M melanoma 93.1% | MDA-MB-231 breast 64.8% | RXF 393 renal 85.5% | SF-268 CNS 86.2% | SF-295 CNS 87% | SF-539 CNS 88.2% | UACC-257 melanoma 98.5% | M14 melanoma 83%

Source: PubChem BioAssay (NCI)
